Reference: PubChem BioAssay AID504336 (NMMLSC, 2011)
Several values for one entry are separate records, joined by “and”; a condition that tells them apart may be missing. Equal entries are not always repeated. Activity calls are given as the source filed them.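 How the source made its calls: active means compounds whose GFP signal falls below 65% of the DMSO control level; inconclusive means fewer than 70 yeast cells counted in the well; inactive means the rest.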

Assay: TOR branch reporter RPL19A-GFP response – cell-based, S. cerevisiae, third cherry pick, flow cytometry, confirmation (AID 504336);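 further: median GFP fluorescence of all gated yeast cells by flow cytometry; ratio of well median fluorescence to plate mean of DMSO wells with DMSO = 100%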
Settings: S. cerevisiae RPL19A-GFP strain, 3 h, at 10 µM, hits give low values

GFP response relative to DMSO, inactive:
CC(=O)Nn1cnc2c(c1=O)C1(CCCC1)Cc1ccccc1-2 99.3%
Nc1c(C(=O)O)ccc2c1C(=O)c1ccccc1C2=O 101%
CNc1nc(N)c([N+](=O)[O-])c(Nc2cccc(Cl)c2)n1 94.1%
C=CCNc1ncnc2ccccc12 103%
COC(=O)COc1c(Cl)cc(Cl)c2ccc(C)nc12 105%
Cc1cc(C)c2ccc(N)nc2c1O 101%
COCCCNc1nc(N)c([N+](=O)[O-])c(Nc2cc(OC)ccc2OC)n1 101%
CS(=O)(=O)c1nc(-c2ccc(F)cc2)cc(C(F)(F)F)n1 97.8%
COc1ccc(NC(=O)ON=C2c3ccccc3-c3ccccc32)cc1 107%
Cn1c(NCCO)nc2c(c1=O)C1(CCCCC1)Cc1ccccc1-2 103%
COCC(C)NC(=O)CCS(=O)(=O)c1nc(-c2ccc(OC)cc2)cc(C(F)(F)F)n1 (centres undefined) 98.3% and 102%
Nc1cccc2c1C(=O)c1ccc(Cl)cc1C2=O 102%
COc1ccc(OC)c(N/C(C)=C/C(=O)c2ccccc2)c1 103%
Cc1ccc(C(=O)/C=C/Nc2cccc(O)c2)cc1 101%
COCCCNc1nc(N)c([N+](=O)[O-])c(Nc2ccccc2OC)n1 99.1%
Oc1c(Br)cc(Br)c2cccnc12 88.3%
COc1ccc(OC)c(Nc2nc(NCCC(C)C)nc(N)c2[N+](=O)[O-])c1 103%
NC(=O)COc1cccc2cccnc12 102%
OCCN1CCN(c2ncnc3ccc(Br)cc23)CC1 102%
O=C(N/N=C/c1ccccc1O)c1cccc2ccccc12 97%
Cc1cc(C)c(NC(=O)CC(=O)c2ccccc2)c(Cl)c1 97.8%
CCCOCc1ccc(O)c2ncccc12 101%
CC(=O)C(CC(=O)N1CCCC1)C(=O)Nc1ccc(Cl)cc1 (centres undefined) 102%
C=CCNc1ncnc2ccc(Br)cc12 99.3%
CC(=O)C(Cl)C(=O)Nc1ccccc1 (centres undefined) 98.8%
CC(=O)NC(C)c1cc(Cl)c2cccnc2c1O (centres undefined) 99.1%
C/C(=C\C(=O)c1ccccc1)Nc1cccc(O)c1 98%
N#Cc1c(N)nc(N)nc1Nc1ccc(Br)cc1 99.6%
O=C(Nc1ccccc1)ON=C1c2ccccc2-c2ccccc21 92.3%
Cc1ccc(C(=O)Nc2nc(-c3ccccn3)cs2)o1 99.3%
COc1ccc(OC)c2c(=O)cc(C(=O)O)[nH]c12 92.3%
Cc1ccc(-c2cc(C(F)F)nc(S(C)(=O)=O)n2)cc1 96.2%
COc1cc(=O)n(C)c2c(O)cccc12 101%
COc1cccc2c(O)cc(=O)n(C)c12 99.6%
CCN(CC)C(=O)Oc1cc(=O)n(C)c2ccccc12 99.8%
O=c1cc(C(F)(F)F)[nH]c2c(OC(F)(F)F)cccc12 101%
Cc1cccc(C)c1Nc1ncnc(N)c1[N+](=O)[O-] 98.5%
CNc1cccc2c1C(=O)c1ccccc1C2=O 102%
CN1CCN(C(=O)c2cc(COc3ccc(F)cc3Cl)on2)CC1c1ccccc1 (centres undefined) 100%
